# An excerpt weighted towards active compounds, which were near 3.6% of everything screened.
# Anthrax LF inh2: Bacillus anthracis LF protease inhibitors, primary screen, biochemical, multiplex microsphere, MLPCN library. Lethal factor (Bacillus anthracis), P15917. multiplex microsphere protease cleavage assay. inhibition, % at 10 µM. hit rate 0.12% among 360,000; note: plate controls were buffer without enzyme for full effect and enzyme alone for no effect
# Bead autofluor: compound fluorescence in toxin protease inhibitor counterscreen | compound autofluorescence counterscreen, microsphere flow cytometry; hits give high values | fluorescence intensity (no concentration beside the values) | hit rate 3.1% among 360,000; in the data active = fluorescence intensity above about 16000; inconclusive = no clear call, values can overlap the other calls
# BoNT F protease: BoNT/F light chain protease inhibitors, primary screen, biochemical, flow cytometry, MLPCN library; Botulinum neurotoxin type F light chain protease (Clostridium botulinum); Multiplex microsphere protease cleavage assay; inhibition, % at 10 µM; hit rate 0.22% among 360,000; in the data active = inhibition above about 35%, passing the limit was not always enough; inconclusive = no clear call, values can overlap the other calls; note: plate controls were buffer without enzyme for full effect and enzyme alone for no effect
# BoNT-A LC inh2: BoNT/A light chain protease inhibitors, primary screen, biochemical, flow cytometry, MLPCN library; Botulinum neurotoxin type A light chain protease (Clostridium botulinum A str. ATCC 3502); multiplex microsphere protease substrate cleavage; inhibition, % at 10 µM; hit rate 0.17% among 360,000; note: plate controls were buffer without enzyme for full effect and enzyme alone for no effect
# MazEF act: activators of E. coli MazEF toxin-antitoxin RNase, primary screen, biochemical, fluorescence, uHTS | Endoribonuclease toxin MazF (Escherichia coli (strain K12)), P0AE70 | FAM/BHQ RNA-DNA oligo cleavage fluorescence, 5 h | activation, % at 20 µM | hit rate 0.32% among 350,000 | AID 504720, 2011; in the data active = activation above about 50%
# * marks the source's active call; other numbers are inactive results; ? = inconclusive; / = no result shown. Cut-off read from the data, not from the text of the source, unless noted: active = inhibition above about 30%; inconclusive = no clear call, values can overlap the other calls; inactive = below that.
SMILES,Anthrax LF inh2,Bead autofluor,BoNT F protease,BoNT-A LC inh2,MazEF act
COc1cccc(-c2nnc(SCC(=O)OC(C)C)n2N)c1,-3,19700*,-2,-1,-6
O=C(NNC(=O)c1ccccc1OCc1ccccc1Cl)c1csc(N2CCOCC2)n1,-2,6369,4,-2,-7
CCOC(=O)c1[nH]c(C)c(/C(O)=C2\C(=O)C(=O)N(CCN(C)C)C2c2ccc(C)o2)c1C (configuration not stated),-1,21142*,-3,-4,5
COC(=O)C1=C(C)N(CCc2ccc(OC)cc2)C(=O)C1,-1,2063,-4,0,14
O=C(COC(=O)CCN1C(=O)/C(=C\C=C\c2ccccc2)SC1=S)Nc1cc(F)ccc1F,20,4972,11,42*,-13
CC(C)C(=O)Nc1ccc(NC(=O)c2cc3ccccc3o2)cc1,-3,22449*,-5,-2,-2
Cc1ccc(Oc2ccc(NC(=O)CCC(=O)OCC(=O)c3cccs3)cc2)cc1C,-7,16284*,-1,0,-2
CC(O)(CS(=O)(=O)Cc1ccccc1)C(=O)Nc1ccc(C(F)(F)F)cc1 (configuration not stated),1,23000*,-2,?,3
Cc1nc2ccc(C(=O)N3CCC(O)(Cc4ccccc4)CC3)cn2c1N(C)C(=O)CCc1ccccc1,-1,2888,2,0,/
CC(Sc1nnc(C2CC2)n1C1CC1)C(=O)Nc1cccc(S(=O)(=O)N(C)C)c1 (configuration not stated),-8,3709,-5,0,4
Cc1ccc(C(=O)CSc2nnc(COc3cc(C)cc(C)c3)o2)cc1,/,/,/,/,-3
CC(C)(C)OC(=O)NCCCCCc1nnc(SCc2c(F)cccc2Cl)o1,?,3968,59*,-1,-1
COc1ccccc1-c1ccc2c(c1)C(C)(Cc1cccc(F)c1)C(=O)N2 (configuration not stated),-1,4206,0,0,/
Nc1nc(CN2CCN(c3ccccc3F)CC2)nc(Nc2ccccc2)n1,-1,16781*,-6,-2,-12
Cc1cc(OC(C)C(=O)NCc2cccnc2)c2c(C)cc(=O)oc2c1 (configuration not stated),-1,5555,-1,1,5
CCc1ccc(-c2nc(NC(=S)NC(=O)c3cccs3)sc2C)cc1,0,23514*,-1,-1,1
O=C(c1ccc(Cl)cc1)c1oc2ccccc2c1CS(=O)c1ccccc1 (configuration not stated),-2,20280*,-8,-2,-8
O=C(c1ccccc1)N1CCN(C(=O)c2ccccc2)CC1,-4,3075,-4,0,9
Clc1ccccc1OCCCCN1CCCC1,-5,20741*,7,9,1
O=c1c2ccccc2nc2sc(Nc3ccc(F)cc3)nn12,5,2784,0,-1,-27
CCOc1ccccc1C1C(C#N)=C(N)Oc2cc(C)n(Cc3ccccn3)c(=O)c21 (configuration not stated),?,?,?,?,0
Cc1c(S(=O)(=O)N2CCN(c3cccc(Cl)c3)CC2)c(=O)n(C)c(=O)n1C,4,6692,-1,0,6
CNc1nc(Nc2ccc(C)cc2C)c2sccc2n1,3,2889,-4,0,/
CC(=O)C1=C(O)C(=O)N(c2ccccn2)C1c1ccccc1[N+](=O)[O-] (configuration not stated),2,3443,26,0,1
COc1cc(NC(=O)C2CC(c3cccc(Br)c3)=NO2)cc(OC)c1OC (configuration not stated),16,3964,0,5,-4
SMILES,Anthrax LF inh2,Bead autofluor,BoNT F protease,BoNT-A LC inh2,MazEF act
Cc1c(C(C)(C)C)c(C=S)n2ccccc12,-6,21631*,-8,?,9
CC(=O)N1CCN(Cc2nc3cc(NC(=O)c4ccccc4Cl)ccc3n2C)CC1,5,4843,-2,0,8
CCN1CCc2nc(NC(=O)c3ccccc3)sc2C1,15,18645*,-2,10,-58
CCOC(=O)c1[nH]c(C=O)c(C(=O)OCC)c1C,2,3441,-4,0,8
COc1ccc(NC(=O)Cc2ccc(C)c(C)c2)cc1S(=O)(=O)N1CCCCC1,1,3676,-1,1,-4
COC(=O)c1[nH]c2ccc(C)cc2c1NC(=O)CCN1CCN(Cc2ccc3c(c2)OCO3)CC1,-4,22086*,0,0,-3
Cc1ccc(C2CC(=O)C(C=NCCN3CCN(C(=S)Nc4ccccc4)CC3)=C(O)C2)cc1 (configuration not stated),1,2215,0,-1,1
O=C(CSc1nnnn1-c1ccccc1)NCc1cccs1,1,16730*,-2,0,-4
O=C(Nc1nnc(SCc2cccc(F)c2)s1)c1ccco1,1,4075,0,0,8
Cc1cccc(C(=O)NCCc2nnc(SCC(=O)Nc3nc(C)cs3)n2C)c1,-13,16360*,16,?,2
COc1ccc(CN2CCC(C(=O)N3CCN(c4ccccc4F)CC3)CC2)cc1OC,5,9424,-3,0,-1
O=C(CCc1ccccc1)n1nc(-c2ccccc2)nc1NCc1ccco1,-5,23164*,-4,-3,0
CC(C)(C)OC(=O)NCCc1nnc(SCc2ccccc2Cl)o1,0,16944*,0,0,-3
COC(=O)C1=CN(C(C)C)C=C(C(=O)OC)C1c1cc(Br)c(OC)c(OC)c1,0,23675*,-5,-4,-2
Cc1cccc(C(=O)Nc2cccc(-c3cnc4ccccc4n3)c2)c1,-2,10686,-2,0,53*
CCc1nnc(NC(=O)CSc2nnc(-c3cc4ccccc4cc3O)n2CC)s1,-2,8463,-7,0,4
Cc1ccccc1Cn1cc(NC(=O)c2noc3c2CC(C(C)(C)C)CC3)cn1 (configuration not stated),-3,16905*,-1,?,3
O=C(CN1C(=O)COc2ccc(Cl)cc21)N1CCCCC1,-4,4243,5,1,1
CC1(C(=O)NS(=O)(=O)c2cccc(Cl)c2)CCN1C(=O)c1cccc2ccccc12 (configuration not stated),4,3534,0,0,/
CC(=O)Oc1ccc2c(c1)Oc1cc(OC(C)=O)ccc1C21OC(=O)c2ccccc21,-57,17180*,-123,-15,/
COc1ccc(CNc2ccc(S(=O)(=O)N3CCN(C)CC3)cn2)cc1OC,-2,6074,?,-4,5
O=S(=O)(c1ccc(-c2nnc(SCc3ccccc3)o2)cc1)N1CCCC1,2,19388*,3,?,-43
COC(=O)C=C1CCC2C3CCC4=CC(=O)C(Br)CC4(C)C3C(=O)CC12C (configuration not stated),-2,3768,-6,0,3

# Screening results from PubChem.
